Source: PubChem BioAssay

Tested on: Sonic hedgehog protein (Shh)
Experiment: small-molecule binders of Shh protein, primary screen, biochemical, small-molecule microarray, 635/667 nm fluorescence (AID 1151);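 also: Shh protein binding to compounds spotted on small-molecule microarray slides; score combines spot fluorescence intensity with signal-to-noise across triplicate slides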
Conditions: small-molecule microarray binding, 635 nm fluorescence; higher = more signal

Row | Structure (SMILES) | composite z-score
1 | CC(C)C(=C=CC[C@@H](O)c1ccc(OCCO)cc1)CCO | 1.59
2 | CC#CCO[Si](C#CCCCCCC)(C(C)C)C(C)C | -1.62
3 | CN(C)CCCC[C@@H]1NC(=O)[C@H]2C[C@@H](C(=O)NCc3ccc(F)cc3)[C@@H](c3ccc(O)cc3)N2C1=O | 2.15
4 | CC(C)N1CC=CC23O[C@@H]4C=CCCOC(=O)C4[C@H]2C(=O)N(CCCCCO)[C@@H]3C1=O (stereo partly specified) | 0.0551
5 | COCCOC(=O)N1C(=O)[C@@]2(c3ccccc31)[C@H](C(=O)N1CCCCCCC1)[C@H]1C(=O)O[C@H](c3ccccc3)[C@H](c3ccccc3)N1[C@@H]2c1ccc(O)cc1 | 2.17
6 | C#CCN([C@H](/C=C/C1CC1)[C@@H](O)Cc1ccccc1)[C@@H](Cc1ccccc1)C(=O)OC | 1.08
7 | COC(=O)[C@@]1(Cc2ccc(F)cc2)[C@H]2c3cc(C(=O)N(C)C)n(CCn4cc([N+](=O)[O-])nc4C)c3C[C@H]2CN1C(=O)c1ccccc1 | -0.755
8 | CCOC(=O)C[C@H]1[C@H](OC(=O)Cc2ccc3c(c2)OCO3)[C@@H](NC(=O)c2ccccc2)c2cc(OCCCO)ccc2N1C(=O)Cc1ccc(OC)cc1 | -0.256
9 | C[N+](C)(C)CCCC[C@@H]1NC(=O)[C@H]2C[C@@H](C(=O)NCCCCCNC(=O)CS)[C@@H](c3ccc(O)cc3)N2C1=O | 0.748
10 | CN1C(=O)[C@]2(CCS(=O)(=O)c3ccccc3)N=C(c3ccc(OCCCO)cc3)O[C@@H]2c2ccccc21 | 1.54
11 | O=C1O[C@@H](c2ccccc2)[C@@H](c2ccccc2)N2[C@@H](c3ccc(OCCO)cc3)[C@]3(C(=O)Nc4ccc(C#CCCO)cc43)[C@@H](C(=O)Nc3nc4ccccc4s3)[C@H]12 | 0.589
